According to the supplement of paper PMC13380429:

System: Vero E6 infected with SARS-CoV-2
Assay: inhibition of SARS-CoV-2 cytopathic effect; higher = more antiviral protection, active = above 15
Conditions: 48 h

Measured: inhibition of SARS-CoV-2 cytopathic effect

O=C(c1cc2ccccc2o1)N1CCN(Cc2ccccc2)CC1 [befuraline]
inactive: 1 nM -1.29% | 8.33 nM 1.94% | 100 nM 3.17% | 833.33 nM 0.64% | 10000 nM -2.11%

O=C1NC(=S)NC(=O)C1C(=O)Nc1ccccc1 [merbarone]
inactive: 1 nM -0.86% | 8.33 nM -1.86% | 100 nM -0.15% | 833.33 nM -0.03% | 10000 nM 1.95%

Cc1cc(O)c2c(c1)C(=O)c1cccc(O)c1C2=O [chrysophanic-acid]
inactive: 1 nM -0.27% | 8.33 nM 0.87% | 100 nM 0.28% | 833.33 nM -0.5% | 10000 nM 5.09%

O=S(=O)(O)NC1CCCCC1 [cyclamic-acid]
inactive: 1 nM -3.13% | 8.33 nM 1.15% | 100 nM 1.07% | 833.33 nM 0.19% | 10000 nM -3.53%

Cc1ccc(O)c([C@H](CCN(C(C)C)C(C)C)c2ccccc2)c1 [tolterodine]
inactive: 1 nM 2.11% | 8.33 nM 1.62% | 100 nM 1.96% | 833.33 nM -3.34% | 10000 nM -2.67%

NCCCCCc1c[nH]cn1 [impentamine]
inactive: 1 nM -2.08% | 8.33 nM -1.69% | 100 nM -0.14% | 833.33 nM -0.52% | 10000 nM 0.02%

CC(C)n1nc(C#Cc2ccccc2)c2c(N)ncnc21
inactive: 1 nM 0.9% | 8.33 nM -1.43% | 100 nM -4.23% | 833.33 nM 0.67% | 10000 nM 3.02%

N#CC(c1ccc(Cl)cc1)c1c(Cl)cc(-n2ncc(=O)[nH]c2=O)cc1Cl (stereo not given) [diclazuril]
inactive: 1 nM -4.3% | 8.33 nM -0.75% | 100 nM 0.27% | 833.33 nM 1.84% | 10000 nM 0.73%
